Measurements as given in ChEMBL document CHEMBL3988442, “University of Dundee, Small-Polar-MMV Screening Library” (2021).
About 960 (1.5%) of roughly 66,000 compounds showed an effect of 50% or more. Many of the other results were omitted from the sample, so strong results are more common in it than they were.

Tested on: Trypanosoma brucei
Test: Trypanosoma brucei 72 hour study
Type: functional, organism-based
Design: scale not given: in the data most compounds retested in dose-response had high values

## Cc1ccc(CN(CCCn2ccnc2)Cc2[nH]cnc2C)s1.O=C(O)CC(O)(CC(=O)O)C(=O)O
30.3 µM, […]
  Percent Effect: 19.63%

## CCNc1ccnc(N2Cc3cnc(CC(C)C)nc3C2)n1
30 µM, 30.03 µM
  Percent Effect: 7.855%

## O=C(NCCc1cccs1)[C@H]1CO[C@H]2CCN(C3CCC3)C[C@H]2C1.O=C(O)C(F)(F)F
30.3 µM, […]
  Percent Effect: -77.19%

## Cc1cc(F)cc2c(N3CCS(=O)(=O)CC3)c(C#N)cnc12
30.3 µM, […]
  Percent Effect: 6.61%

## CNCC(=O)Nc1ccc(-c2cnc(NCCS(C)(=O)=O)nc2)cc1
30.3 µM, […]
  Percent Effect: -12.7%

## Nc1ncc(-c2ccc(C(F)(F)F)cc2)c(C2CCCNC2)n1 (centres undefined)
30.3 µM, […]
  Percent Effect: 90.9%

## Cc1nc(CN2CCCC(CCc3ccccc3C(F)(F)F)C2)co1 (centres undefined)
30.3 µM, […]
  Percent Effect: 52.02%

## CC(=O)N1CCCCC12CCCN(Cc1ccco1)C2.O=C(O)C(F)(F)F (centres undefined)
30.3 µM, […]
  Percent Effect: 5.13%

## O=C(Nc1cc(CCC2CCN(CCO)CC2)ccn1)c1ccccn1
30.3 µM, […]
  Percent Effect: 100.1%

## CC1(C(=O)N2CCOCC2)CNCCO1.Cl (centres undefined)
30.3 µM, […]
  Percent Effect: -3.709%

## CN(c1ccc(C(=O)NCCCN2CCCCC2)c(Cl)c1)S(C)(=O)=O
30 µM, 30.03 µM
  Percent Effect: -14.39%

## COc1cc(CCC(=O)N2CCC(c3cc4nccnc4[nH]3)CC2)on1
30.3 µM, […]
  Percent Effect: 60.69%

## CN1CCN(c2cc(NC(=O)Cn3ccc4ccccc43)ncn2)CC1
30.3 µM, […]
  Percent Effect: 101.2%

## Cl.c1cc(CC2CCCNC2)nc(NCCc2cnccn2)c1 (centres undefined)
30.3 µM, […]
  Percent Effect: -1.325%

## COc1cc(C)c(C)cc1S(=O)(=O)NCC(O)c1cccn1C (centres undefined)
30.3 µM, […]
  Percent Effect: 93.04%

## Cl.Cn1cc(CN(Cc2ccccc2)Cc2ccccn2)cn1
30.3 µM, […]
  Percent Effect: -17.42%

## CC(C)c1n[nH]c(C2CN(C(=O)CCn3ccccc3=O)CCO2)n1 (centres undefined)
30 µM, 30.03 µM
  Percent Effect: 52.13%

## Nc1ncc(-c2ccc(NC(=O)[C@@H]3CCCCN3)cc2)cn1
30.3 µM, […]
  Percent Effect: 8.453%

## O=C(Nc1cccnc1)C1Cc2nc(-c3ccsc3)sc2N1CC1CC1.O=C(O)C(F)(F)F (centres undefined)
30.3 µM, […]
  Percent Effect: 60.89%

## O=C1N[C@H]2OCCC[C@H]2[C@H](c2ccccc2)N1
30 µM, 30.03 µM
  Percent Effect: -11.46%

## Cn1cc(CN2CCC(F)(F)C3(CCN(c4ccccn4)C3)C2)cn1.O=C(O)C(F)(F)F.O=C(O)C(F)(F)F (centres undefined)
30.3 µM, […]
  Percent Effect: -14.43%

## Cl.c1ncc(-c2ccc(C3CNCCO3)nc2)cn1 (centres undefined)
30.3 µM, […]
  Percent Effect: -18.07%

## CSc1nccc(N2C[C@@H](CN3CCCCC3)[C@@H](CO)C2)n1
30.3 µM, […]
  Percent Effect: -9.185%

## CC(C)C1CN(S(C)(=O)=O)CCCN1Cc1ccc(F)cc1 (centres undefined)
30 µM, 30.03 µM
  Percent Effect: -25.6%

## O=C(N[C@H]1CC[C@@]2(CCC(=O)N2CC2CC2)CC1)c1cnccn1
30.3 µM, […]
  Percent Effect: -8.587%

## CN(C(=O)c1ncn2c1CN(C)S(=O)(=O)c1ccccc1-2)C1CC1.O=C(O)C(F)(F)F
30 µM, 30.03 µM
  Percent Effect: -19.09%

## Cc1ccc(S(=O)(=O)N2CCC(S(=O)(=O)c3nncn3C)CC2)cc1C
30 µM, 30.03 µM
  Percent Effect: -15.11%

## c1ncc2c(n1)CN(c1ncnc3[nH]ccc13)CC2
30 µM, 30.03 µM
  Percent Effect: -32.45%

## Oc1cc(CNCCCN2CCCC2)nc2ccc(F)cc12
30 µM, 30.03 µM
  Percent Effect: -52.8%

## Cl.O=C1CC2(CCCNC2)C(=O)N1Cc1ccc(Cl)cc1 (centres undefined)
30.3 µM, […]
  Percent Effect: 7.931%

## O=C(O)C(F)(F)F.O=C([C@@H]1C[C@@H]2CCN(c3cccc(F)c3)C[C@H]2O1)N1CCCC1
30.3 µM, […]
  Percent Effect: -10.13%

## Cc1cnn(C2CN(Cc3noc(C4CC4)n3)C2)c1
30.3 µM, […]
  Percent Effect: -128.4%

## O=C(O)C(F)(F)F.c1ccc2c(c1)N(CC1CCOC1)CC21CCN(c2cnccn2)CC1 (centres undefined)
30.3 µM, […]
  Percent Effect: 99.95%

## O=C(O)C(F)(F)F.O=C(O)C(F)(F)F.c1coc(CN2C[C@@H]3CN(Cc4ccoc4)CCO[C@@H]3C2)c1
30.3 µM, […]
  Percent Effect: -14.62%

## COCc1nc(N(C)C)ncc1C(=O)NC(C)c1ccccc1 (centres undefined)
30.3 µM, […]
  Percent Effect: -21.32%

## O=C(CN1CC(c2nc(Cc3ccccc3)no2)C1)NCC1CCCO1.O=C(O)C(=O)O (centres undefined)
30.3 µM, […]
  Percent Effect: 6.981%

## CN(C)C(=O)COC[C@]12COC[C@H]1CN(Cc1ccco1)C2.O=C(O)C(F)(F)F
30.3 µM, […]
  Percent Effect: -53.67%

## CCN1C(=O)CC[C@]12CC[C@@H](NC(=O)c1ccncc1F)CC2.O=C(O)C(F)(F)F
30.3 µM, […]
  Percent Effect: 5.821%

## COc1ccc2c(c1)CN(c1nc(C)cc(C)n1)CC2
30.3 µM, […]
  Percent Effect: 100.3%

## Oc1cccc(CNCc2ccc(-n3cncn3)nc2)c1
30.3 µM, […]
  Percent Effect: -113.8%

## COc1cc(CN2CC(=O)N(c3ccc(C)cc3)CC2C)cc(OC)c1 (centres undefined)
30 µM, 30.03 µM
  Percent Effect: -11.31%

## CCC(O)CN1CCN(C(=O)c2cnn(-c3ccccc3F)c2)CC1 (centres undefined)
30 µM, 30.03 µM
  Percent Effect: 22.96%

## Cc1ccc(C(=O)N2Cc3c(CN4CCCCC4)nn(C)c3C2)o1.O=C(O)C(F)(F)F
30 µM, 30.03 µM
  Percent Effect: 0.5997%

## CCN1CCCc2cc(-c3cncn3C(C)CN3CCOCC3)ccc21.Cl (centres undefined)
30.3 µM, […]
  Percent Effect: -9.571%

## CCCN1CCC(NC(=O)c2csc(C)c2-c2ccccc2)CC1
30.3 µM, […]
  Percent Effect: -89.86%

## Cc1cc(COC(=O)[C@@H]2Cc3ccccc3CN2S(C)(=O)=O)no1
30 µM, 30.03 µM
  Percent Effect: 77.9%

## Cc1nccc(NCc2cncc3c2CCN(CC2CCOC2)C3)n1.Cl.Cl (centres undefined)
30.3 µM, […]
  Percent Effect: -74.45%

## N#Cc1cn(C2CC2)c(=O)n(Cc2cc(-c3cccs3)on2)c1=O
30.3 µM, […]
  Percent Effect: -130.2%

## c1ccc(-c2nc3c(c(NCc4nnc5n4CCC5)n2)CCNC3)cc1
30.3 µM, […]
  Percent Effect: 7.408%

## CNc1cccc(CC2COCCN(C(=O)c3cccnc3)C2)n1 (centres undefined)
30.3 µM, […]
  Percent Effect: 5.622%

## Cc1nc[nH]c1CN(Cc1ccccc1)C1CC(C)(C)NC(C)(C)C1.O=C(O)CC(O)(CC(=O)O)C(=O)O
30.3 µM, […]
  Percent Effect: 9.969%

## COc1cc(OC)c(C2Nc3cc(Cl)ccc3C3=NCCN32)cc1OC (centres undefined)
30 µM, 30.03 µM
  Percent Effect: 4.882%

## Fc1ccccc1CC1CCN(Cc2cscn2)CC1
30 µM, 30.03 µM
  Percent Effect: -2.509%

## CNCC(=O)N1CCCC1c1cncc(Oc2ccc(F)cc2)n1.Cl (centres undefined)
30.3 µM, […]
  Percent Effect: -5.938%
